The list is not random: actives were taken first. Their share in the collection is about 4.1%.
UGM FP inh = blocks M. tuberculosis UGM enzyme | inhibition, % at 10 µM | actives 0.06% (n = 320,000) | purified UGM, fluorescence polarization probe displacement; in the data active means inhibition above about 10%, passing the limit was not always enough
GDH-TPI counter = GDH-TPI coupled enzyme inhibition counter-screen | inhibition, % at 4.8 µM | GDH-TPI coupled enzyme counterscreen, NADH absorbance | actives 1.2% (n = 360,000); in the data active means inhibition above about 30%;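 further: 0% = DMSO wells and 100% = wells lacking the enzyme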
Vc quorum ag = inducers of Vibrio cholerae quorum light production without autoinducers; V. cholerae BH1578 lux reporter, luminescence, 6 h; actives 0.16% (n = 350,000); activation, % at 18.7 µM; AID 588436; in the data active means activation mostly above about 9.7%, no sharp cut-off
Rv3671c protease = inhibitors of M. tuberculosis serine protease Rv3671c; P9WHR9; inhibition, % at 5.96 µM; actives 0.048% (n = 320,000); in the data active means inhibition above about 38%;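 further: extracellular domain of Rv3671c used as enzyme; 0% = enzyme with DMSO and 100% = no enzyme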
Mtb FBA inh = inhibitors of M. tuberculosis fructose-bisphosphate aldolase | P9WQA3 | actives 2.3% (n = 360,000) | purified M. tuberculosis FBA, fluorescence read-out | inhibition, % at 1 µM; in the data active means inhibition above about 27%;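 further: 0% = vehicle and 100% = reference inhibitor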
RecA intein inh = blocks M. tuberculosis RecA intein splicing. cell-free RecA intein splicing, fluorescence. actives 0.75% (n = 290,000). AID 2221. inhibition, % (test concentration not listed); in the data active means inhibition above about 30%;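 further: 0% = vehicle wells and 100% = reference inhibitor control wells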
Target sequence (P9WHJ3 whole entry, looked up): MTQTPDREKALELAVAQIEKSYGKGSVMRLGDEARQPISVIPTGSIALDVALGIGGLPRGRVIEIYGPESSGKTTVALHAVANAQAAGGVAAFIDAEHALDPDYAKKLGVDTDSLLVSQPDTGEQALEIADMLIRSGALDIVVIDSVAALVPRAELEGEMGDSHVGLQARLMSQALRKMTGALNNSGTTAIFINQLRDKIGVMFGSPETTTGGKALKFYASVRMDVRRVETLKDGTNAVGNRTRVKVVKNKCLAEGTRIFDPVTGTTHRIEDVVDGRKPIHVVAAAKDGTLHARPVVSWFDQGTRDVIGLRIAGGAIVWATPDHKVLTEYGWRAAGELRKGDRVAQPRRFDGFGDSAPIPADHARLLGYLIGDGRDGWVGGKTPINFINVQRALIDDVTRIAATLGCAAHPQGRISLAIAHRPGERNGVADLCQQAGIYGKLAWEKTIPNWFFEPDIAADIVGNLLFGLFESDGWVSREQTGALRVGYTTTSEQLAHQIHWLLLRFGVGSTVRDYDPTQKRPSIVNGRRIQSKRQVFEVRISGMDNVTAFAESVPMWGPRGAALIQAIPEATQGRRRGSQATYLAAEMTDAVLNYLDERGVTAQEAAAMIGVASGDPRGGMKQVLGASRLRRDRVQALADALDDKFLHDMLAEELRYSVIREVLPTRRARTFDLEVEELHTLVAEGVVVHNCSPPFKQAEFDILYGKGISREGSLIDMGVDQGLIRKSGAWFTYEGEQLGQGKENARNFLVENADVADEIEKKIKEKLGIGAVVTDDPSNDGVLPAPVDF
An asterisk follows results filed as active; i = inactive; . = not tested or not shown; + = active, no number.

SMILES | UGM FP inh | GDH-TPI counter | Vc quorum ag | Rv3671c protease | Mtb FBA inh | RecA intein inh
Nc1nc2c(s1)COc1ccccc1-2 | 1 | 0 | 1 | 12 | -2 | -3
Cc1ccc(C(=O)/C=C/N(C)C)cn1 | 0 | 31* | i | -1 | -2 | 1
CCOC(=O)c1cnc2cc(C)ccn2c1=O | -2 | 31* | i | -9 | 124* | -2
Cc1ccc(-c2ccc(C(=O)Nc3ccccc3)o2)c2ccccc12 | 0 | 8 | i | -45 | 9 | 10
COc1ccc(/C=N/NC(=O)c2c(C)nc3ccc(Cl)cn23)cc1OC | 0 | 26 | i | -4 | -2 | 0
Cn1c(=O)c2cc(NC(=O)NCCc3ccccc3)ccc2n1Cc1cccc(C(F)(F)F)c1 | . | 6 | i | . | 130* | .
O=C1C=C(O)c2cccc3cccc1c23 | 1 | 31* | 1 | -6 | -2 | -5
CCCCN(C)CCNC(=O)c1cc2cc3ccc(OC)cc3nc2o1 | -1 | 24 | -1 | -3 | + | -4
CCOC(=O)c1cccc(-n2cccc2/C=C2\NC(=O)N(CC(=O)O)C2=O)c1 | 3 | 31* | i | 1 | 0 | .
N#Cc1c(C(F)(F)F)cc(-c2ccccc2Cl)[nH]c1=O | 1 | 10 | 0 | -6 | 145* | 1
COc1ccc(NC2CCCN(Cc3cccc4cnccc34)C2)cc1OC (centres undefined) | -3 | 20 | -1 | -9 | 118* | 4
CN(CCc1ccccc1)C(=O)c1ccc(NC(=O)Cc2ccc(NC(=O)C3CCCN(C(=O)CCc4ccccc4)C3)cc2)cc1 (centres undefined) | . | 6 | i | . | -2 | .
CCCn1c(=NC(=O)c2ccco2)c(C(=O)OCC)cc2c(=O)n3ccccc3nc21 | -2 | 19 | -5 | 0 | + | -132
Cc1ccc(CCNc2ccc3ccccc3c2)cn1 | 0 | 12 | 0 | -3 | 3 | 38*
Cc1nc2ccccc2c2c1C(=O)NC2=O | 0 | . | . | 6 | . | 60*
CC(=O)c1ccc(N2CCN(C(=O)CCCn3c(=S)[nH]c4cc5c(cc4c3=O)OCO5)CC2)cc1 | -1 | 35* | -1 | -7 | 0 | .
CC1=C(C(=O)Nc2ccccc2C(=O)NCc2ccccc2)SCCO1 | -2 | -5 | 0 | -3 | -6 | -1
Cc1ccc2nc(CNC(=O)C3CCC(=O)N(Cc4ccccc4F)C3)cn2c1 (centres undefined) | 0 | 10 | 4 | . | 18 | 4
Nc1nc(NCCCN2CCOCC2)nc(NCc2ccccc2)c1[N+](=O)[O-] | 0 | 50* | 0 | -4 | -2 | -5
COc1cc(/C=C(/C#N)C(=O)NCc2ccccc2)cc(OC)c1OC | -1 | 50* | i | -1 | -1 | -3
COc1cc(OC)cc(-c2c(C#Cc3ccsc3)c3cc(-c4ccc(OC)c(OC)c4)ccc3n2C)c1 | -1 | 44* | 0 | -3 | 19 | .
CSc1nnc2c(=O)[nH]c(=O)n(C)c2n1 | . | 18 | -3 | . | 3 | .
COc1ccc(-c2oc3ccc(-c4ccc5c(c4)OCO5)cc3c2C#CC2(O)CCCCC2)cc1 | 3 | 54* | -6 | -46 | 45* | -1
Oc1ccc2ccccc2c1CN1CCOCC1 | -4 | 4 | 0 | 3 | 10 | -9
Cc1ccccc1N=C/C=C1\N(C)c2ccccc2C1(C)C | -1 | 35* | i | -25 | 2 | -3
SMILES | UGM FP inh | GDH-TPI counter | Vc quorum ag | Rv3671c protease | Mtb FBA inh | RecA intein inh
Cn1c(COc2ccccc2)nnc1SCC(=O)NC1CCCC1 | 0 | -7 | i | -7 | 3 | -2
O=Cc1s/c(=N\S(=O)(=O)c2ccccc2)n(CCCCl)c1Cl | . | -5 | -1 | . | -2 | 95*
COc1ccccc1N(CC(=O)N/N=C/c1ccccc1C(=O)O)S(C)(=O)=O | 1 | -8 | 0 | -7 | -3 | 0
COc1ccc(NC(=O)CN(C)C(=O)CCC2CCCC2)cc1 | 2 | -1 | 3 | . | -2 | 0
Cc1cccc(-c2nnc(-c3ccc4ccccc4c3)o2)c1 | . | 3 | i | . | 5 | .
COc1ccc(C2/C=C\CC(NC(=O)OCC3c4ccccc4-c4ccccc43)CC(=O)N2Cc2ccccc2F)cc1 (centres undefined) | . | 5 | 0 | . | 3 | .
C=CCSc1nc2sc3c(c2c(=O)n1-c1ccc(C)cc1)CCN(C)C3 | -1 | 17 | i | . | 6 | 6
COc1cccc(-c2nn(C)c3sc(C(=O)NCc4ccco4)cc23)c1 | 0 | 17 | i | -38 | 48* | 3
CC(=O)N(c1ccc(Cl)cc1)c1cn(C(C)=O)c2ccccc12 | -1 | 1 | i | 5 | 6 | 0
Cc1ccc2c(c1)Oc1ccc(NC(=O)CCl)cc1C(=O)N2 | 2 | 6 | i | -7 | 0 | 60*
CCOC(=O)c1sc(Nc2ccccc2)nc1C | 3 | 30 | 3 | -15 | 2 | 0
CCOC(=O)C1=C(C)NC(C)=C(C(=O)OCC)C1c1cccc(C)n1 | 1 | -1 | -1 | -3 | 4 | -2
Cc1cc2ccccc2c(=O)[nH]1 | 0 | 1 | i | 11 | 2 | -2
CCOCCCNC(=O)c1c(N)n(-c2ccc(S(N)(=O)=O)cc2)c2nc3ccccc3nc12 | -1 | 6 | i | -8 | 33* | -29
Cc1cc(=O)oc2c3c(cc(OCC(=O)NCc4ccncc4)c12)OC(C)(C)CC3 | -1 | 16 | 0 | -5 | + | -4
COCC(=O)Nc1ccc(-c2cn3cccnc3n2)cc1 | -1 | 25 | 0 | -5 | + | -5
COc1ccc(-c2csc(C(NC(C)=O)c3cccc(F)c3)n2)cn1 (centres undefined) | . | -1 | i | . | 5 | .
CCCn1c(N/N=C\C=C\c2ccccc2)nc2c1c(=O)[nH]c(=O)n2C | 0 | 31* | i | 0 | -4 | -3
COc1cc(/C=N/NC(=O)C(Cc2c[nH]c3ccccc23)NC(=O)OCC(C)C)cc([N+](=O)[O-])c1O (centres undefined) | -2 | 33* | 0 | 10 | -7 | 1
CCn1cc(/C=C(\NC(=O)c2cc(OC)c(OC)c(OC)c2)C(=O)N2CCOCC2)c2ccccc21 | . | 31* | i | . | 0 | .
CS(=O)(=O)c1ccccc1C(=O)Nc1ccc(-c2nc3ccccc3[nH]2)cc1 | 0 | 28 | i | -3 | 1 | -2
O=C(Nc1nnc(S(=O)(=O)Nc2ccccc2)s1)C1CCCCC1 | 2 | 3 | 0 | 8 | 1 | 0

Screens (PubChem)
